In PubChem BioAssay (NCI):
Compounds without any hit were thinned out: in the full panel of roughly 79,000, 15% have a hit. A number with no mark means an inactive call. Activity calls are given as the source filed them. No stated cut-off is given here; in the data, active means growth inhibition above about 70%; inactive means the rest.

How the values were obtained:
[1] = NCI Yeast Anticancer Drug Screen. Data for the rad50 strain (AID 155);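 further: 0% = growth of vehicle-only cultures of the same strain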; settings: S. cerevisiae rad50 strain growth inhibition, hits give high values
Summary of the method: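 Genetically altered yeast (DNA repair pathway); compound treatment; growth inhibition vs vehicle ctrl.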

[2] = NCI Yeast Anticancer Drug Screen. Data for the mec2-1 strain (AID 157); settings: S. cerevisiae mec2-1 strain, hits give high values
Summary of the method: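 Each compound was tested on mec2-1 yeast, a strain altered in DNA damage repair or cell cycle control. Growth inhibition is reported relative to vehicle.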

[3] = NCI Yeast Anticancer Drug Screen. Data for the sgs1 mgt1 strain (AID 161);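 further: 0% = growth of cultures given vehicle only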; settings: S. cerevisiae sgs1 mgt1 strain, hits give high values
Summary of the method: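 Read-out: growth inhibition vs vehicle controls. Cells: mutant yeast strain deficient in DNA damage repair.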

[4] = NCI Yeast Anticancer Drug Screen. Data for the cln2 rad14 strain (AID 165);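 further: 0% = growth equal to vehicle treated cultures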; settings: S. cerevisiae cln2 rad14 strain, hits give high values
Summary of the method: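 Test compounds were added to cln2 rad14 yeast cultures; inhibition of growth was then determined by comparison with vehicle treatment.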

[5] = NCI Yeast Anticancer Drug Screen. Data for the bub3 strain (AID 167); settings: S. cerevisiae bub3 mutant strain, hits give high values
Summary of the method: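 Yeast carrying a defined mutation is treated with each compound, and growth is compared with that of vehicle-exposed cells to give inhibition.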

[6] = NCI Yeast Anticancer Drug Screen. Data for the mlh1 rad18 strain (AID 175); settings: S. cerevisiae mlh1 rad18 strain growth inhibition, hits give high values
Summary of the method: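 Inhibition values reflect reduced growth of mutant yeast versus vehicle-treated controls following compound exposure; the mutations affect DNA damage repair.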

[7] = at 5.0 µM (retest, dose inferred, filed as 0.5)
[8] = at 50.0 µM (retest, dose inferred, filed as 5.0)

SMILES	growth inhibition [1, 7]	growth inhibition [1, 8]	growth inhibition ([1]; at 50.0 µM)	growth inhibition [2, 7]	growth inhibition [2, 8]	growth inhibition ([2]; at 50.0 µM)	growth inhibition [3, 7]	growth inhibition [3, 8]	growth inhibition ([3]; at 50.0 µM)	growth inhibition [4, 7]	growth inhibition [4, 8]	growth inhibition ([4]; at 50.0 µM)	growth inhibition [5, 7]	growth inhibition [5, 8]	growth inhibition ([5]; at 50.0 µM)	growth inhibition [6, 7]	growth inhibition [6, 8]	growth inhibition ([6]; at 50.0 µM)
Cc1cc(-c2ccc(O)c(C)c2)ccc1O	13%	94% (active)	83% (active)	-15%	74% (active)	57.4%	0%	78% (active)	74.6% (active)	5%	60%	51.8%	23%	98% (active)	72.5% (active)	8%	91% (active)	71.5% (active)
O=C(Oc1c(I)ccccc1=O)c1ccc([N+](=O)[O-])cc1	39%	98% (active)	99.2% (active)	57%	99% (active)	99.3% (active)	73% (active)	99% (active)	99.3% (active)	13%	98% (active)	99.2% (active)	21%	98% (active)	99% (active)	94% (active)	99% (active)	99.5% (active)
OC(Cc1ccccc1)(Cc1ccccc1)c1ccccc1	20%	98% (active)	88.5% (active)	13%	99% (active)	78.2% (active)	-3%	99% (active)	78% (active)	3%	98% (active)	93.9% (active)	-14%	97% (active)	88.3% (active)	-6%	99% (active)	96% (active)
C1=NN(c2ccccc2)C2c3ccccc3CCCC12 (configuration not stated)	8%	98% (active)	99.2% (active)	18%	99% (active)	98.7% (active)	8%	99% (active)	99% (active)	-4%	98% (active)	98.8% (active)	5%	99% (active)	99.1% (active)	-2%	99% (active)	98.7% (active)
CCCCCCCCCCCCCCC/C([O-])=N/[N+](C)(C)CC(C)O (configuration not stated)	98% (active)	98% (active)	90.9% (active)	99% (active)	98% (active)	91.2% (active)	99% (active)	99% (active)	92% (active)	99% (active)	98% (active)	88.2% (active)	99% (active)	98% (active)	91.5% (active)	98% (active)	97% (active)	89.9% (active)
N=C1C=CC(=C(c2ccc(N)cc2)c2ccc(N)cc2)C=C1	-2%	99% (active)	98.8% (active)	24%	98% (active)	98.5% (active)	8%	97% (active)	97.8% (active)	-15%	93% (active)	96.8% (active)	12%	98% (active)	98.3% (active)	-4%	97% (active)	97.4% (active)
C=CCNCCC1CCCCCC1	7%	97% (active)	96.6% (active)	6%	97% (active)	97.5% (active)	7%	98% (active)	49.1%	5%	96% (active)	8.8%	7%	97% (active)	97.7% (active)	4%	97% (active)	96.5% (active)
CC(=O)Nc1ccc(-c2nnc(SCC(=O)Nc3ccc([N+](=O)[O-])cc3)o2)cc1	-1%	45%	33.4%	-8%	65%	39.3%	0%	62%	46%	4%	56%	-37.9%	11%	92% (active)	82% (active)	5%	74% (active)	28.4%
C=C1C(=O)O[C@@H]2C[C@@]3(C)CCC[C@H](C)C3=C[C@H]12 (tested in a mixture with another compound)	9%	96% (active)	91.8% (active)	14%	97% (active)	93% (active)	4%	97% (active)	92.3% (active)	30%	91% (active)	90% (active)	13%	98% (active)	91.2% (active)	19%	98% (active)	91.5% (active)
